# The whole screen tested about 310,000 compounds, of which about 11,000 (3.5%) were called active. About 4% were inconclusive and are not listed. The sample holds actives, similar compounds and a random draw of the others, so the mix is not that of the screen. Calls follow the shape of the dose curve; as a rule, active = well fitted inhibition curve with a large enough effect; inconclusive = small, poorly fitted or top-dose-only effect, or another doubt; inactive = no such curve, though single readings can be large or run the other way.
# Target: 4'-phosphopantetheinyl transferase ffp (Bacillus subtilis) (UniProt Q9F4F7)
# Test: qHTS Assay for Inhibitors of Bacillus subtilis Sfp phosphopantetheinyl transferase (PPTase);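 also: the enzyme is Sfp with the accession as filed and its product quenches rhodamine fluorescence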;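 as to largest response in the series, negative = inhibition: 0% = enzyme reaction without inhibitor and -100% = no enzyme wells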
# Details: Biochemical Sfp PPTase activity
# Outline: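 With Hepes-Na pH 7.6 buffer containing 10 mM MgCl2, Sfp (15 nM) modified BHQ-2-YbbR (12.5 uM) using rhodamine-CoA (5 uM). Two reads 30 minutes apart at 525/598 nm yielded each well's rate.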
# Potency is read from the fitted curve at half-maximal effect.
Structure (SMILES),"largest response in the series, negative = inhibition",Potency
O=C(Nc1ccnn1C1CCN(Cc2cccc(OCCO)c2)CC1)C1CCCC1,-0.971% (inactive),
COc1cc(C(C(=O)NC2CCCC2)N(Cc2ccccc2)C(=O)c2snc(C(N)=O)c2N)ccc1O (stereo unspecified),4.51% (inactive),
CCOC(=O)CSc1nc2sc3c(c2c(=O)[nH]1)CC(C)(C)OC3,-10.3% (inactive),
Cc1ccc(-n2c(N)c(C(=O)N3CCOCC3)sc2=S)c(C)c1,,28.2 µM (active)
O=C(CSc1ccc(-c2ccc(Br)cc2)nn1)NCC1CCCO1 (stereo unspecified),6.34% (inactive),
COCCNC(=O)Nc1ccc2nc(-c3ccco3)c(-c3ccco3)nc2c1,,4.47 µM (active)
CC(=O)c1ccc(S(=O)(=O)NCc2nnnn2-c2ccccc2)cc1,25.6% (inactive),
CC1=C(C(=O)NC2CC(C)(C)Cc3c2cnn3-c2ccc(C)cc2)OCCO1 (stereo unspecified),15.5% (inactive),
CN1C(=O)CN2CCc3ccccc3C2c2cc(Cl)ccc21 (stereo unspecified),11% (inactive),
COc1ccc(CCNC(=O)C(=O)NCC2OCCN2S(=O)(=O)c2ccc(OC)c(C)c2)cc1 (stereo unspecified),8.83% (inactive),
CSc1nsc(SC)c1NC(=O)OC1CCCCC1,,56.2 µM (active)
CN(CCC1CCOCC1)C(=O)CC1C(=O)NCCN1Cc1cccc(F)c1 (stereo unspecified),18.8% (inactive),
COc1ccccc1N1CC(C(=O)Nc2nnc(SCC(=O)NCC3CCCO3)s2)CC1=O (stereo unspecified),,50.1 µM (active)
O=C(NCc1ccco1)c1ccc([N+](=O)[O-])cc1Cl,22.8% (inactive),
COc1ccc(C(=O)NC(C)Cn2nc(C)cc2C)cc1OC1CCN(C(C)=O)CC1 (stereo unspecified),12.4% (inactive),
CSc1ccc(CCNC(=O)CS(=O)(=O)Cc2nc(-c3ccccc3F)oc2C)cc1,17.7% (inactive),
Cc1n[nH]c(=O)c2c1nnn2Cc1ccc(F)cc1,6.71% (inactive),
Cc1cc(C)c(NC(=S)N2CCCC2C(=O)O)c(C)c1 (stereo unspecified),,35.5 µM (active)
O=C(O)c1cccc(S(=O)(=O)Nc2ccc(O)cc2Sc2nc3ccccc3s2)c1,-29.2% (inactive),
CCOC(=O)CSc1nccc(N(C)C)c1C#N,-4.04% (inactive),
CC(C)CCN(C(=O)c1csnn1)C(C(=O)NC1CCCC1)c1ccccc1 (stereo unspecified),13.6% (inactive),
CCCOc1cccc(C(=O)NCCCNC(=O)c2cccnc2)c1,1.7% (inactive),
COc1ccc(C(=O)CSc2nnc(COc3ccccc3)n2Cc2ccco2)cc1,-23.6% (inactive),
Cc1ccc(CS(=O)Cc2ccc(C(=O)N3CCOCC3)o2)cc1 (stereo unspecified),9.75% (inactive),
CCOc1ccc(OCC)c(-c2c(=O)n(OCc3ccc(Cl)cc3)c3ccccc3[n+]2[O-])c1,,100 µM (active)
c1ccc(Nc2n[nH]nc2-c2ccccc2)cc1,1.39% (inactive),

# Source: PubChem BioAssay AID1490 (National Center for Advancing Translational Sciences (NCATS), 2009)
